# Bioassay records as filed in PubChem.
# BAZ2B inh: inhibitors of human BAZ2B bromodomain; AlphaScreen BAZ2B-H3K14Ac peptide displacement; Potency, µM (titrated, usually from 114 µM), for inactives: top-dose activity change, negative = inhibition, actives largely listed as inhibitors; AID 504333; 4.4% of 360,000 active; Q9UIF8; further: on the % scale 0 is the no-effect control and ±100 the full control effect; nearly all actives have a fitted effect of over 60% in size
#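 BAZ2B (50 nM) with biotin-H3(5-23)K14Ac peptide (50 nM) in PBS pH 7.4, 0.01% Tween-20, preformed 30 min, then compound 30 min at room temperature; top concentration 110uM. AlphaScreen streptavidin donor/nickel chelate acceptor beads (10 ug/mL final), 20 min dark, signal read.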
# Sfp PPTase inh: blocks B. subtilis Sfp PPTase activity; Q9F4F7; Biochemical Sfp PPTase activity, qHTS; Potency, µM, for inactives: largest response in the series, negative = inhibition, usual class: inhibitors; 3.5% of 310,000 active; AID 1490;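 further: the enzyme is Sfp with the accession as filed and its product quenches rhodamine fluorescence; 0% = enzyme reaction without inhibitor and -100% = no enzyme wells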
#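 After 15 min at room temperature with compound, 15 nM Sfp received 5 uM rhodamine-CoA plus 12.5 uM BHQ-2-ybbR (50 mM Hepes pH 7.6, 10 mM MgCl2). Rate came from the fluorescence difference over 30 min, ex 525/em 598 nm.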
# HP1b chromo inh: blocks HP1-beta chromodomain binding to methylated histone tails; P83916; AlphaScreen HP1-beta / biotin-H3K9me3 peptide binding; Potency, µM (doses to about 114 µM), for the others: top-dose activity change, negative = inhibition, hits mostly inhibitors; 0.56% of 390,000 active; AID 540317; further: nearly all actives have a fitted effect of over 70% in size
#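 AlphaScreen: HP1-beta (50 nM) preformed 30 min with biotin-H3(1-18)K9me3 peptide (50 nM) in PBS pH 7.4, 0.01% Tween-20. Compound added for 30 min at RT, then streptavidin donor/nickel chelate acceptor beads (10 ug/mL) for 30 min.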
# G9a block: blocks human histone lysine methyltransferase G9a; G9a H3K9 monomethylation, AlphaScreen, 2 h; 8.8% of 350,000 active; Q96KQ7; Potency, µM (titrated, usually from 102 µM), for inactives: at the top dose activity, negative = inhibition, most hits filed as inhibitors; further: on the % scale 0 is the no-effect control and ±100 the full control effect; nearly all actives have a fitted effect of over 75% in size
#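 Using a bead-based AlphaScreen, monomethylated H3K9 product from 2 h room-temperature reactions (G9a 20 nM, peptide 500 nM, SAM 20 uM) was detected with 0.5 ug/mL rabbit anti-H3K9me1 antibody.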
# 12-LOX inh: ALOX12 (human) lipoxygenase inhibition | purified 12hLO, xylenol orange hydroperoxide absorbance | Potency, µM (doses to about 108 µM), inactives show at the highest dose activity change, negative = inhibition, most hits filed as inhibitors | 1.1% of 580,000 active | AID 1671190; further: on the % scale 0 is the no-effect control and ±100 the full control effect
#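 Hydroperoxide product was detected by ferrous iron/xylenol orange as the 573 to 405 nm absorbance ratio. Arachidonic acid at 40 uM (final) was turned over for 30 min at room temperature by 150 nM human 12hLO, pH 7.0 Hepes buffer, after 15 min compound preincubation.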
# JMJD2A Tudor: JMJD2A Tudor domain (human) inhibition. O75164. AlphaScreen JMJD2A-Tudor / H3K4me3 peptide binding. Potency, µM (highest dose often 114 µM), for the others: at the highest dose activity change, negative = inhibition, most hits filed as inhibitors. 4.4% of 390,000 active. AID 504339; further: on the % scale 0 is the no-effect control and ±100 the full control effect; nearly all actives have a fitted effect of over 50% in size
# Target sequence (O75164 whole entry, looked up, the tested form may be a part): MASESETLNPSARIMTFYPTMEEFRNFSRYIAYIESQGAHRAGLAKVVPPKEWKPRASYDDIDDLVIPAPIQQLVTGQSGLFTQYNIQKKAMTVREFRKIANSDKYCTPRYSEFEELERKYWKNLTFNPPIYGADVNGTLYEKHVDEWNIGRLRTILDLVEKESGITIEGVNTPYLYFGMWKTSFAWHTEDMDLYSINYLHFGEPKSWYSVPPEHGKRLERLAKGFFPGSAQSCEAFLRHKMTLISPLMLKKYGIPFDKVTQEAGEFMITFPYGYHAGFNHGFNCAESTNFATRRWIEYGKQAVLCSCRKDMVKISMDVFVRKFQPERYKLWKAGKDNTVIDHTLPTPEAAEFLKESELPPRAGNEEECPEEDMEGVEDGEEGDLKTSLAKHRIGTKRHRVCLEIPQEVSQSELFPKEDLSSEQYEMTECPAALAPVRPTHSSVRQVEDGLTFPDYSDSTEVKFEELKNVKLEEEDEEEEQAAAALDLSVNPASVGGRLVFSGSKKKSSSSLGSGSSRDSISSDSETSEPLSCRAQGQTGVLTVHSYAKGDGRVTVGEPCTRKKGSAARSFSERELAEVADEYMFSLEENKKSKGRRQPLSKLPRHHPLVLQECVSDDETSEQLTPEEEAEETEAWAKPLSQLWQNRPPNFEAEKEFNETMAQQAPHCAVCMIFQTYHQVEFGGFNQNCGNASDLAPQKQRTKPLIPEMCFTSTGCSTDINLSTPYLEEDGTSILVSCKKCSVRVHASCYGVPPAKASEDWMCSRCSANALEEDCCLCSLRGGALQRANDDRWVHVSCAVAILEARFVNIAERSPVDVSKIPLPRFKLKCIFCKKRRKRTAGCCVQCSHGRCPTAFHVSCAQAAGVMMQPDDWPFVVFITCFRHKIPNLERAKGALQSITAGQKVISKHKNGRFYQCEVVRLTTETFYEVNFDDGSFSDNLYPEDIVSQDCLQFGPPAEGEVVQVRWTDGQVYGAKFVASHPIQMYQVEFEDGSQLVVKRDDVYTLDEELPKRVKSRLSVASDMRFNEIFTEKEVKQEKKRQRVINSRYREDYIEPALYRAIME
# An asterisk follows results filed as active; ? = inconclusive; / = no result given; [ ] = remark or other dose. Rows were chosen to be rich in hits. Some 8.7% of all compounds tested hit in one or more screens of this group. The call rests on the fitted dose curve; in most records, active means well fitted curve in the direction sought with a large enough effect; inconclusive means small, poorly fitted or top-dose-only effect, or another doubt; inactive means no such curve, though single readings can be large; an effect the other way counts as inactive or inconclusive. Potency means the concentration at half of the fitted maximal effect.
SMILES,BAZ2B inh,Sfp PPTase inh,HP1b chromo inh,G9a block,12-LOX inh,JMJD2A Tudor
Cc1ccc(OCCN2CCC(CO)CC2)cc1,/,/,/,/,-21%,/
CCCCOc1ccc(S(=O)(=O)n2nc(C)c(S(=O)(=O)N3CCC(C)CC3)c2C)cc1,5%,/,26%[57 µM],-2%[59 µM],-19%,1%
CC(=O)c1ccc(Sc2ccc(C(C)=O)cc2)cc1,2%,12%,40%,3%[59 µM],-14%,10%
COc1cc(-c2n[nH]c(=S)n2-c2cccc(C(F)(F)F)c2)cc(OC)c1OC,5%,-20%,13%,?,?,89µM*
CCOC(=O)c1cc(-c2ccccc2)n(-c2cccc(C(=O)N(C)c3ccc(C)cc3)c2)c1C,?,/,-10%,16µM*,?,?
NC(N)=N/N=C/c1cccc([N+](=O)[O-])c1O,?,11%,2%,?,-14%,-20%
CCCC(=O)NC1CCN(Cc2nnnn2-c2ccccc2)CC1,/,/,/,/,-45%,/
CCN(C(=O)COC(=O)c1ccc2[nH]c3c(c2c1)CCCC3)C1CCS(=O)(=O)C1 (stereo unspecified),?,9%,-28%,50µM*,11%,-35%
NS(=O)(=O)c1ccc(NC(=O)/C=C/c2ccco2)cc1,-29%,20µM*,?,45µM*,20%,-28%
CCOC(=O)c1c(-c2ccc(C)cc2)csc1NC(=O)CCN1CC(C)OC(C)C1 (stereo unspecified),22µM*,16µM*,35µM*,?,?,8.9µM*
C=CCN(c1ccccc1OC)S(=O)(=O)c1cccc(C(=O)NCc2cccs2)c1,-7%,/,27%,-42%,-30%,-25%
CN(Cc1ccco1)c1ccnc(-c2ccoc2)n1,/,50µM*,/,/,?,/
CN=c1scc(-c2[nH]c(C)c(C(=O)OC)c2C)n1C,/,/,/,/,7%,/
N#C/C(=C\c1ccc(OCC(=O)N2CCOCC2)cc1)C(=O)Nc1ccccc1,/,/,/,/,7%,/
O=C(NCCCN1CCOCC1)c1ccc2c(c1)N(Cc1ccc(F)cc1)CCS2,?,-11%,19%,45µM*,-17%,?
COc1ccccc1C(=O)Nc1nc2cc3c(cc2s1)OCO3,-2%,10%,72%,36%,1%,1%[11.4 µM]
Cc1oc2ccn(Cc3ccccc3F)c(=O)c2c1C(=O)NCc1cc(F)cc(F)c1,/,/,/,/,17%,/
N[C@H](CSC(c1ccccc1)(c1ccccc1)c1ccccc1)C(=O)O,/,?,/,8%[59 µM],5%,/
O=C(O)[C@H]1c2ccccc2C(=O)N(Cc2ccc(F)cc2)[C@H]1c1ccc(Cl)cc1,/,/,/,/,1%,/
Nc1nc(=S)c2ncn([C@@H]3O[C@H](CO)[C@@H](O)[C@H]3O)c2[nH]1,?,/,?,1.8µM*,?,5µM*
N#Cc1c(Cl)nc(N/N=C/c2ccc([N+](=O)[O-])cc2)c(Cl)c1Cl,/,/,/,/,33%,/
Cc1ccc2cccnc2c1NC(=S)NC(=O)c1ccccc1,-39%,18µM*,-20%,?,?,-21%
O=S(=O)(Nc1ccc(N=Nc2ccccc2)cc1)c1ccccc1,35µM*,21%,45µM*,32µM*,-15%,35µM*
CCN(CC)c1ccc(NC(=O)COc2ccccc2C#N)cc1S(=O)(=O)Nc1ccccc1OC,-34%,?,?,2.5µM*,?,?
O=C(CN1CCN(CCN2C(=O)c3cccc4cccc(c34)C2=O)CC1)c1ccc(Cl)cc1,-34%,-11%,/,7.9µM*,/,/
SMILES,BAZ2B inh,Sfp PPTase inh,HP1b chromo inh,G9a block,12-LOX inh,JMJD2A Tudor
N/C(=N\OC(=O)c1cccc(Br)c1)c1ccccn1,-35%,16%,45%,?,0%,-3%
COc1ccc(/C=N/NS(=O)(=O)c2ccc(F)cc2)cc1COc1cc(F)ccc1[N+](=O)[O-],-19%,-26%,45%,6.3µM*,-10%,-9%
CN(C)c1ccc(C=C2C(=O)OC(C)(C)OC2=O)cc1,-31%,-11%,25%,?,?,-9%
CCCN(CCC)c1ccc(CC(=O)NC(C)Cc2ccccc2)cc1 (stereo unspecified),?,-2%,-36%,10µM*,-15%,?
Cc1cccc(OCCc2noc(C3CCN(C(=O)CN4CCCCCC4)C3)n2)c1 (stereo unspecified),/,/,/,/,1%,/
C=CCn1c(SCC(=O)Nc2ccc(C(=O)OCC)cc2)nnc1-c1cccs1,6%,13%,26%,-6%[12.7 µM],-14%,1%
CCN1CCN(Cc2ccc(OC)c(OCc3ccccc3)c2)CC1,-38%,2%,8%,?,?,-19%
COc1cc(-c2nc3ccc4ccccc4c3c3c2CCC3)cc(OC)c1O,?,-14%,?,79µM*,-26%,?
CCN1CCN(CC#CCOc2ccccc2OC)CC1,22µM*,?,?,-47%[0.501 µM],?,0.79µM*
Cc1cc2ccc(=O)oc2cc1OC[C@@H](O)C(C)(C)O,/,4%,/,/,/,/
COc1ccccc1OCC(=O)N1CCCC(Nc2ccc(C)c(C)c2)C1 (stereo unspecified),?,3%,-28%,/,-20%,?
C=CCn1c(SCC(=O)O)nnc1-c1ccc(C(C)(C)C)cc1,-2%,6%,54%,32µM*,?,0%
COCCn1c(=O)[nH]c2cc(C(=O)Nc3cc(OC)c(OC)c(OC)c3)ccc2c1=O,-3%,8%,-21%,19%,-9%,-16%
COc1ccc(CCNC(=O)CSc2nnc(Cc3csc(N)n3)n2C)cc1OC,22µM*,-6%,26%,23%[59 µM],-9%,50µM*
O=C(CSc1ncc(-c2ccc(F)cc2)o1)NC1CCCC1,/,/,/,/,-25%,/
Cc1cc(C)nc(N/N=C2/CCSc3ccc(F)cc32)n1,-18%,15%,30%,35µM*,6%,-40%
Cc1ccc(N2CCC(NS(=O)(=O)c3cn(C)c(C)n3)C2=O)cc1C (stereo unspecified),/,/,/,/,3%,/
COCCn1nnnc1C(c1ccccc1)N1CCN(C)CC1 (stereo unspecified),-34%,7%,16%,?,?,?
CCCSc1nc2sc3c(c2c(=O)[nH]1)CC(C)CC3 (stereo unspecified),-18%,-4%,24%,-4%,13%,-14%
Clc1ccc(-c2csc(-c3nc(-c4ccc(Br)s4)cs3)n2)cc1,7%,/,26%,1%[59 µM],-18%,-3%
CC(C)(C)CN1CCNC[C@H]1Cc1cccc2ccccc12,-39%,/,34%,2%[2.33 µM],2%,-28%
O=C(CN1CC2CC(C1)[C@H]1CCCC(=O)N1C2)NCCN1CCOCC1 (stereo partly specified),/,/,/,/,8%,/
CCOC(=O)c1ccc(NC(=O)CN2C(=O)NC3(CCS(=O)(=O)CC3)C2=O)cc1,/,/,/,/,-2%,/
N#CCCSc1ccccc1NC(=O)c1cc(=O)c2ccccc2o1,-18%,22µM*,16%,20µM*,?,-21%
